# Assay results as given in the supplement of paper PMC8975748.
# Where a name gives a salt, the structure may show the parent alone.
# System: Saccharomyces cerevisiae BY4741 SeMeCo community
# Assay: z-score of prototroph abundance vs DMSO median; higher = larger share of this subpopulation than in DMSO controls
# Details: 10 µM; 24 h; SM minimal medium; subpopulation (auxotrophy): Prototroph
# Description: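 Fluorescent four-plasmid SeMeCo (self-establishing metabolically cooperating S. cerevisiae BY4741 community; plasmids pH-mRuby2, pL-mWasabi, pU-eCFP, pM-TagRFP657) was grown 24 h in minimal SM medium with each Selleck FDA-approved drug at 10 µM in 384-well plates. Cells were fixed and imaged by high-content confocal microscopy. For each auxotrophic subpopulation (and the prototroph), a z-score gives the deviation from the DMSO vehicle-control population median.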
row,SMILES,z-score of prototroph abundance
1,CCOc1cc(N)c([N+](=O)[O-])cc1C(=O)NC1CCN(CC2CC=CCC2)CC1 (stereo not given) [Cinitapride Hydrogen Tartrate],-1.19
2,CC1(C)S[C@@H]2[C@H](NC(=O)C(C(=O)O)c3ccccc3)C(=O)N2[C@H]1C(=O)O (stereo not given in full) [Carbenicillin disodium],0.19
3,Cn1c(=O)c2c(ncn2CC2OCCO2)n(C)c1=O [Doxofylline],0.31
4,Cc1cc(C)nc(NS(=O)(=O)c2ccc(N)cc2)n1 [Sulfamethazine Sodium Salt],0.49
5,OC(CCCN1CCCCC1)(c1ccccc1)c1ccccc1 [Diphenidol HCl],-0.42
6,CC(N)C12CC3CC(CC(C3)C1)C2 (stereo not given) [Rimantadine],-1.12
7,Nc1c(CC(=O)O)cccc1C(=O)c1ccc(Br)cc1 [Bromfenac Sodium],-0.27
8,CN(Cc1ccc(C(C)(C)C)cc1)Cc1cccc2ccccc12 [Butenafine HCl],1.36
9,CC1(C)S[C@@H]2[C@H](NC(=O)[C@H](N)c3ccc(O)cc3)C(=O)N2[C@H]1C(=O)O [Amoxicillin Sodium],0.37
10,Cc1nccn1CC1CCc2c(c3ccccc3n2C)C1=O (stereo not given) [Ondansetron Hydrochloride Dihydrate],0.12
11,C=C1c2cccc(O)c2C(O)=C2C(=O)[C@]3(O)C(O)=C(C(N)=O)C(=O)[C@@H](N(C)C)[C@@H]3[C@@H](O)[C@H]12 [Methacycline HCl],0.09
12,CO[C@@]1(NC(=O)C(C(=O)O)c2ccc(O)cc2)C(=O)N2C(C(=O)O)=C(CSc3nnnn3C)CO[C@@H]21 (stereo not given in full) [Latamoxef sodium],0.35
13,CCCCOc1ccc(CC(=O)NO)cc1 [Bufexamac],1.23
14,O=C(O)c1cn(-c2ccc(F)cc2)c2cc(N3CCNCC3)c(F)cc2c1=O [Sarafloxacin HCl],0.01
15,CC1=C(C(=O)O)N2C(=O)[C@@H](NC(=O)[C@H](N)C3=CCC=CC3)[C@H]2SC1 [Cephradine monohydrate],0.03
16,CN(C)c1cc(NC(=O)CNC(C)(C)C)c(O)c2c1CC1CC3C(N(C)C)C(=O)C(C(N)=O)=C(O)C3(O)C(=O)C1=C2O (stereo not given) [Tigecycline],0.44
17,Oc1c(Cl)cc(Cl)c2cccnc12 [Chloroxine],-16.8
18,CCCCCC(=O)O[C@]1(C(C)=O)CC[C@H]2[C@@H]3CCC4=CC(=O)CC[C@]4(C)[C@H]3CC[C@@]21C [Hydroxyprogesterone caproate],-1.13
19,NC(=NCCCCCCN=C(N)N=C(N)Nc1ccc(Cl)cc1)N=C(N)Nc1ccc(Cl)cc1 [Chlorhexidine?2HCl],1.92
20,CN1CCN(C2=Nc3cc(Cl)ccc3Nc3ccccc32)CC1 [Clozapine],0.32

row,SMILES,z-score of prototroph abundance
1,CN(C)CCCN1c2ccccc2Sc2ccc(Cl)cc21 [Chlorpromazine HCl],-0.29
2,CCCOc1ccc2[nH]c(NC(=O)OC)nc2c1 [Oxibendazole],-1.22
3,CC/C(=C(\c1ccccc1)c1ccc(OCCN(C)C)cc1)c1ccccc1 [Tamoxifen],-0.91
4,CCCCCOc1ccccc1/C(=C\SC)n1ccnc1 [Neticonazole Hydrochloride],-8.79
5,CCCCCCCCCC(=O)NC1C(Oc2c3cc4cc2Oc2ccc(cc2Cl)C(OC2OC(CO)C(O)C(O)C2NC(C)=O)C2NC(=O)C(NC(=O)C4NC(=O)C4NC(=O)C(Cc5ccc(c(Cl)c5)O3)NC(=O)C(N)c3ccc(O)c(c3)Oc3cc(O)cc4c3)c3ccc(O)c(c3)-c3c(OC4OC(CO)C(O)C(O)C4O)cc(O)cc3C(C(=O)O)NC2=O)OC(CO)C(O)C1O (stereo not given) [Teicoplanin],-0.99
6,CCOc1ccc2nc3cc(N)ccc3c(N)c2c1 [Ethacridine lactate monohydrate],3.33
7,Clc1ccc(C(Cn2ccnc2)OCc2c(Cl)cccc2Cl)c(Cl)c1 (stereo not given) [Isoconazole nitrate],-7.83
8,OC(Cn1cncn1)(Cn1cncn1)c1ccc(F)cc1F [Fluconazole],2.13
9,CC(C(=O)O)c1cccc(C(=O)c2ccccc2)c1 (stereo not given) [Ketoprofen],-0.62
10,CCCCCCCCN=C(N)NC(N)=NCc1ccc(Cl)c(Cl)c1 [Olanexidine Hydrochloride semihydrate],-19.3
11,CCCCCCCCCCCCCCCCCCOP(=O)([O-])OC1CC[N+](C)(C)CC1 [Perifosine (KRX-0401)],-18.5
12,Cc1onc(-c2c(Cl)cccc2Cl)c1C(=O)N[C@@H]1C(=O)N2[C@@H]1SC(C)(C)[C@@H]2C(=O)O [Dicloxacillin Sodium],0.04
13,CO[C@@]1(NC(=O)Cc2cccs2)C(=O)N2C(C(=O)O)=C(COC(N)=O)CS[C@@H]21 [Cefoxitin sodium],1.38
14,C=CCCCCCCCCC(=O)[O-].C=CCCCCCCCCC(=O)[O-].[Zn+2] [Zinc Undecylenate],2.41
15,C#CCC(Cc1cnc2nc(N)nc(N)c2n1)c1ccc(C(=O)N[C@@H](CCC(=O)O)C(=O)O)cc1 (stereo not given in full) [Pralatrexate],0.41
16,Cc1ccc(C(=O)C(C)CN2CCCCC2)cc1 (stereo not given) [Tolperisone HCl],1.01
17,CO[C@H]1C[C@@H]2CC[C@@H](C)[C@@](O)(O2)C(=O)C(=O)N2CCCC[C@H]2C(=O)O[C@H]([C@H](C)C[C@@H]2CC[C@@H](OCCO)[C@H](OC)C2)CC(=O)[C@H](C)/C=C(\C)[C@@H](O)[C@@H](OC)C(=O)[C@H](C)C[C@H](C)/C=C/C=C/C=C/1C [Everolimus (RAD001)],-18.1
18,CC(C)Cc1ccc(C(C)C(=O)O)cc1 (stereo not given) [Ibuprofen],3.17
19,O=C(Cn1ccnc1[N+](=O)[O-])NCc1ccccc1 [Benznidazole],0.22
20,CSCC1CN(/N=C/c2ccc([N+](=O)[O-])o2)C(=O)O1 (stereo not given) [Nifuratel],1.73
